A selection: hits, their analogues and other compounds. The true share with any hit is near 7.7%.
Sm TGR block: qHTS Assay for the Inhibitors of Schistosoma Mansoni Peroxiredoxins; purified TGR, DTNB reduction, TNB absorbance 405 nm; Potency, µM (highest dose often 114 µM), without a hit: top-dose activity change, negative = inhibition, hits mostly inhibitors; 3% of 360,000 active; further: potency means the concentration at half of the fitted maximal effect; nearly all actives have a fitted effect of over 60% in size
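Kinetic colorimetric format: TGR-catalysed, NADPH-driven DTNB reduction monitored via TNB absorbance. Enzyme dispensed at 20 nM; compound exposure 15 min at room temperature before reaction start.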
TbPYK inhibitor: qHTS of Trypanosoma Brucei Inhibitors; pyruvate kinase (Trypanosoma brucei), Q57TT1; TbPYK enzyme, Kinase-Glo Plus ATP luminescence, 45 min; Potency, µM (highest dose often 76.8 µM), for inactives: at the top dose activity, negative = inhibition, usual class: inhibitors; 0.12% of 410,000 active; further: potency means the concentration at half of the fitted maximal effect; nearly all actives have a fitted effect of over 50% in size
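ADP (130 uM final) triggers the TbPYK reaction after compound addition; incubation is 45 min at room temperature. Kinase-Glo Plus is then added and luminescence imaged. Normalized data are fitted to concentration-effect curves.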
Giardia FBPA inh-1: qHTS Assay for Inhibitors of Fructose-1,6-bisphosphate Aldolase from Giardia Lamblia. Potency, µM (series often up to 59.6 µM), for the others: top-dose activity, negative = inhibition, usual class: inhibitors. A8B2U2. AID 2451, 2010. purified Giardia FBPA. 0.71% of 290,000 active; further: potency means the concentration at half of the fitted maximal effect; nearly all actives have a fitted effect of over 55% in size
Target sequence (A8B2U2 whole entry, looked up): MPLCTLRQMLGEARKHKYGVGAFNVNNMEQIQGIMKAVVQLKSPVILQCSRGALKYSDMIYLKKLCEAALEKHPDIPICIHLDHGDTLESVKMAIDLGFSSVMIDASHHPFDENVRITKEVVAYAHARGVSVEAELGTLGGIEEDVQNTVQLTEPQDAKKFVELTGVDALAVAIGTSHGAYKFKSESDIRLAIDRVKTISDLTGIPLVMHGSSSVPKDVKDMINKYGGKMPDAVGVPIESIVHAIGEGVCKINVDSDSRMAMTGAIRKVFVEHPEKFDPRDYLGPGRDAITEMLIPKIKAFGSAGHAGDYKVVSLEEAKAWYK
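40 nM FBPA preincubated 10 min at RT with compound (up to 57.5 uM final), then substrate plus GAPDH/TPI/NAD/arsenate coupling and diaphorase/resazurin added. Fluorescence read after 20 min at RT, 525/598 nm.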
FMDV antiviral: High Throughput Screening for Foot and Mouth Disease Virus Antivirals. FMDV antiviral cell-based qHTS. Potency, µM (doses to about 57.9 µM), inactives show at the highest dose activity change, negative = inhibition, hits mostly inhibitors. 1.2% of 410,000 active. AID 1159524, 2015; calls by dose curve; tested in HEK293T cells; further: read-out not given here; potency means the concentration at half of the fitted maximal effect; nearly all actives have a fitted effect of over 45% in size
RE007 growth inh: qHTS Assay for Inhibitors of the HIV-1 protein Vpr; 0.21% of 360,000 active; AID 651644, 2012; S. pombe RE007 Vpr strain, BacTiter-Glo ATP luminescence, 24 h; Potency, µM (doses to about 92.2 µM), for inactives: at the top dose activity change, negative = less growth, hits mostly inhibitors; active means well fitted falling curve with a large enough effect; inconclusive means small, poorly fitted or top-dose-only effect; inactive means no such curve, though single readings can be large or run the other way; further: potency means the concentration at half of the fitted maximal effect; nearly all actives have a fitted effect of over 50% in size
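Fission yeast strain RE007, carrying one chromosomally integrated HIV-1 vpr copy, was seeded at OD 0.01 in PMG+AL medium with 23 nL pinned compound. After 24 h at 30 °C and 99% humidity, viability was read by BacTiter-Glo luminescence.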
HCMV inh: qHTS Assay for inhibitors of the human cytomegalovirus (HCMV); AID 1259415, 2018; 4.5% of 410,000 active; HFF cells, HCMV-luciferase reporter, 72 h; active compounds read low; activity change, negative = inhibition, % at 57.5 µM; in the data active means activity change below about -60%; inconclusive means no clear call, values can overlap the other calls; inactive means above about -39%
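Cell-based, HFFs, 1000 cells/well, 16 h 37C; cpds in DMSO + HCMV-luc, MOI 1 PFU/cell; 72 h 37C; OneGlo luminescence after 5 min RT; norm. to buffer vs Salinomycin 10uM.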
Giardia growth: qHTS Assay for Inhibitors of Fructose-1,6-bisphosphate Aldolase from Giardia Lamblia: Giardia lamblia growth inhibition. shares compounds with Giardia FBPA inh-1. Giardia lamblia trophozoite growth inhibition. Potency, µM (series often up to 57.5 µM), for inactives: at the highest dose activity change, negative = inhibition, hits mostly inhibitors. 5% of 1,500 active;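 further: potency means the concentration at half of the fitted maximal effect; trophozoites exposed to compound for 48 h at 37 °C; nearly all actives have a fitted effect of over 70% in size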
Mammal cell tox: qHTS Assay for Inhibitors of Fructose-1,6-bisphosphate Aldolase from Giardia Lamblia: Mammalian cellular toxicity | shares compounds with Giardia FBPA inh-1 | mammalian cell viability counter-screen, qHTS | Potency, µM (titrated, usually from 57.5 µM), inactives show at the highest dose viability change, negative = toxicity, hits mostly inhibitors | 4% of 1,500 active | AID 2786, 2010;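 further: Chinese hamster ovary cells used as mammalian cytotoxicity surrogate; viability measured as cellular ATP by luminescence; potency means the concentration at half of the fitted maximal effect; compound exposure lasted 48 h before reading; nearly all actives have a fitted effect of over 60% in size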
Giardia FBPA inh-2: qHTS Assay for Inhibitors of Fructose-1,6-bisphosphate Aldolase from Giardia Lamblia: Primary screen confirmation; shares compounds with Giardia FBPA inh-1; purified Giardia aldolase enzyme activity, qHTS; Potency, µM (top dose mostly 57.5 µM), inactives show at the top dose activity change, negative = inhibition, actives largely listed as inhibitors; 5% of 1,500 active; further: potency means the concentration at half of the fitted maximal effect; nearly all actives have a fitted effect of over 45% in size
Rabbit aldolase: qHTS Assay for Inhibitors of Fructose-1,6-bisphosphate Aldolase from Giardia Lamblia: Rabbit FBPA Selectivity | AID 2794, 2010 | shares compounds with Giardia FBPA inh-1 | 4% of 1,500 active | Rabbit muscle FBPA enzyme inhibition, selectivity counter-screen | Potency, µM (series often up to 57.5 µM), without a hit: at the top dose activity, negative = inhibition, hits mostly inhibitors; further: potency means the concentration at half of the fitted maximal effect; nearly all actives have a fitted effect of over 60% in size
Target sequence (P00883 whole entry, looked up): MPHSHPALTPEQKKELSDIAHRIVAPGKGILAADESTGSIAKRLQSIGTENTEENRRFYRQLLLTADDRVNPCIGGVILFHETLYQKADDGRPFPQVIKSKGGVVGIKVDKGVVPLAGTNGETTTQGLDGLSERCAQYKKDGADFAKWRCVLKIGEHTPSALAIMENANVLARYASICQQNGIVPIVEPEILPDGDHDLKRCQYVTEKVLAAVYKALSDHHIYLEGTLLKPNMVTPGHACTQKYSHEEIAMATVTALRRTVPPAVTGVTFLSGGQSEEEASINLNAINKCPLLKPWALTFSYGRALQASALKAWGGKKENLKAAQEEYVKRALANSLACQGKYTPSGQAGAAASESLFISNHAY
GAPDH coupling: qHTS Assay for Inhibitors of Fructose-1,6-bisphosphate Aldolase from Giardia Lamblia: Coupling assay counterscreen confirmation | Potency, µM (highest dose often 57.5 µM), inactives show at the top dose activity change, negative = inhibition, actives largely listed as inhibitors | shares compounds with Giardia FBPA inh-1 | 6% of 1,500 active | GAPDH coupling enzyme counterscreen, biochemical, qHTS; further: potency means the concentration at half of the fitted maximal effect; nearly all actives have a fitted effect of over 55% in size
An asterisk follows results filed as active; ? = inconclusive; · = not tested or not shown; [ ] = another dose, or the depositor's remark. Unless noted, the call rests on the fitted dose curve; in most records, active means well fitted curve in the direction sought with a large enough effect; inconclusive means small, poorly fitted or top-dose-only effect, or another doubt; inactive means no such curve, though single readings can be large; an effect the other way counts as inactive or inconclusive. On the % scale 0 is the no-effect control and ±100 the full control effect.

SMILES	Sm TGR block	TbPYK inhibitor	Giardia FBPA inh-1	FMDV antiviral	RE007 growth inh	HCMV inh	Giardia growth	Mammal cell tox	Giardia FBPA inh-2	Rabbit aldolase	GAPDH coupling
COC(=O)C1=C(c2ccc(F)cc2OCc2ccccc2)C[C@@H]2CC[C@H]1N2C(=O)NCc1ccc(F)cc1	-9%	-3%	·	-31%	1%	-20	·	·	·	·	·
COc1ccc(/C=C/C(=O)N2CCc3c(cnc(C)c3CNS(=O)(=O)c3cccs3)C2)cc1	·	·	·	-7%	·	·	·	·	·	·	·
CCSc1oc(-c2cccs2)nc1S(=O)(=O)c1ccc(Br)cc1	-14%	1%	·	16%	·	-1	·	·	·	·	·
Cc1ccc(NS(=O)(=O)c2cc(NC(=O)c3ccc4c(c3)NC(=O)CS4)ccc2C)c(C)c1	·	?	16µM*	?	3%	?	-12%	-19%	-4%	-1%	3%
O=C(O[C@@H]1OC2COC(=O)c3cc(O)c(O)c(O)c3-c3c(cc(O)c(O)c3O)C(=O)O[C@@H]([C@H]1O)[C@@H]2O)c1cc(O)c(O)c(O)c1	28µM*	?	?	-16%	3%	·	-33%[38.3 µM]	-6%	?	?	?
COCCNC(=S)NNc1ccc(Cl)c(C(=O)O)c1	3%	-22%	7.1µM*	-9%	-1%	-30	?	4%	-8%	-4%	-7%
O=C(O)CC1OCC=C2CN3CCC45C6=CC(=O)C(=O)C([N+](=O)[O-])=C6NC4C1C2CC35 (stereo not given)	?	1%	1.3µM*	-28%	-4%	·	13µM*	-11%	4.5µM*	8.9µM*	4µM*
O=C(N/N=C/c1ccccn1)c1cccc([N+](=O)[O-])c1	46%	5%	16µM*	-2%	3%	-14	-27%	?	15%	-3%	8%
S=c1[nH]nc(-c2ccn[nH]2)n1-c1ccccc1Cl	-2%	?	20µM*	45%	13%	30	45µM*	-11%	0%	-1%	5%
NNc1n[nH]c(=S)n1N	-18%	-22%	1.8µM*	-2%	-12%	-21	20%[38.3 µM]	-4%	16µM*	18µM*	18µM*
Cc1n[nH]c(=O)nc1N/N=C/c1ccc(O)c([N+](=O)[O-])c1	0%	-11%	18µM*	13%	-22%	-11	14µM*	10%	-11%	-15%	-6%
COc1cc(/C=N/Nc2nc(=O)[nH]nc2C)cc([N+](=O)[O-])c1O	-10%	-7%	20µM*	43%	-12%	-26	?	19%	-15%	-21%	-15%
CCOC(=O)N(C)C[C@H]1OCc2cnnn2CCCC(=O)N([C@H](C)CO)C[C@@H]1C	·	·	·	·	·	-10	·	·	·	·	·
CSc1nnc(CCNC(=O)c2ccccc2C(F)(F)F)n1-c1ccc(F)cc1	·	·	·	-15%	·	·	·	·	·	·	·
Nc1ncnc(NNC(=O)CNC(=O)c2c(F)cccc2Cl)c1[N+](=O)[O-]	8%	0%	16µM*	7%	9%	13	-16%	-3%	-2%	5%	0%
COc1cc(-c2cc(OC)c3c(C)oc(C)c3c(=O)c2)ccc1OC(=O)c1ccccc1F	-1%	?	·	?	·	116	·	·	·	·	·
Cc1nc(NCc2cccc3c2OCO3)sc1-c1ccn(CC2CCCN(C)C2)n1 (stereo not given)	·	·	·	34%	·	·	·	·	·	·	·
CCN1CCN(CCOCCOc2ccccc2)CC1	4%	11%	25µM*	-10%	10%	-12	?	0%	4%	0%	14%
O=C(C1CCCN(Cc2ccc(Cl)cc2)C1)N1CCCCC1 (stereo not given)	6%	2%	?	-16%	-8%	-27	·	·	·	·	·
CCN1CCN(C(=S)c2ccc(OC)cc2)CC1	2%	-30%	4.5µM*	3%	10%	31	3%[38.3 µM]	1%	-5%	3%	-8%
CCOC(=O)C1=C(O)/C(=C/c2ccc(CNC(=O)C(=O)Nc3ccc(C)cc3)o2)N=C1C	18µM*	-10%	4.5µM*	-16%	1%	8	?	?	-28%	-13%	6%
CN1CCN(C(=S)NC(=O)c2ccc(-c3ccccc3)cc2)CC1	2%	-24%	18µM*	17%	1%	?	-11%[10.4 µM]	2%	6%	12%	-5%
O=C(N/N=C/c1ccccn1)c1cc([N+](=O)[O-])cc([N+](=O)[O-])c1	-3%	-11%	10µM*	?	-11%	67	25µM*	?	1%	-8%	-6%
CC(=O)Nc1ccc(S(=O)(=O)Nc2ccc(=O)n(Cc3ccc(Cl)c(Cl)c3)c2)cc1	8%	-3%	25%	22%	-14%	-34	·	·	·	·	·

Source: PubChem BioAssay (National Center for Advancing Translational Sciences (NCATS))
